This is a sample that favours compounds with a hit; in the whole collection about 2.2% have one here.
RTF Ca sens act: increases calcium sensitivity of human cardiac regulated thin filaments | activation, % at 7.2 µM | actives 0.24% (n = 340,000) | P19429+P45379 | IANBD-labeled TnC RTF fluorescence at EC20 calcium; 0% EC20 calcium, 100% full calcium;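 active = activation above the mean over all tested compounds plus 3 SD, cut at about 30% in these data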;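 note: rise in fluorescence read as greater calcium sensitivity of cardiac thin filaments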
CRFR2-BP ag: agonists of human CRF-binding protein/CRF-R2 receptor complex; activation, % at 13.2 µM; HEK293 CRF-R2/CRF-BP, calcium dye fluorescence (FLIPR); percent of saturating CRF peptide response; AID 588473; actives 0.46% (n = 350,000);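 active = activation of at least 50%, plus an integration ratio under a set limit after plate pattern correction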;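 note: plate controls were neutral control wells without compound for no effect and CRF at EC100 for full effect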
RTF Ca sens inh: cardiac RTF calcium desensitization; P19429+P45379; IANBD-labeled cardiac RTF, Ca2+ fluorescence; inhibition, % at 7.15 µM; actives 0.12% (n = 340,000); AID 493244;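 active = inhibition above the mean inhibition of all tested compounds plus 3 SD, cut at about 17% in these data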;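 note: assay run at fixed EC70 calcium of 1.6 mM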
Myeloid diff 2: promotes myeloid progenitor differentiation; actives 1% (n = 360,000); calls only at 10 µM; ER-HoxA9 myeloid progenitors, lysozyme-GFP differentiation, flow cytometry; AID 624256;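 active = normalized GFP-positive differentiation at or above the plate's own cutoff, the solvent-only control mean plus 3 SD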;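 note: cells exposed to compound for four days before flow analysis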
CRFBP-R2 block: blocks CRF-induced signaling of the CRF-BP/CRF-R2 complex | HEK293 CRF-R2/CRF-BP, CRF-induced calcium fluorescence | inhibition, % at 11.8 µM | actives 0.59% (n = 350,000) | AID 588475;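 active = inhibition of the ligand-induced calcium signal above about 50% at the single tested concentration, limit read from the data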
Myeloid diff CP1: compounds promoting myeloid differentiation | shares compounds with Myeloid diff 2 | ER-HoxA9 myeloid progenitors, GFP/Mac1 double-positive flow | calls only | actives 2% (n = 2,300);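 active = share of green or green-and-red cells above 9 and 9% in run 1 or 4 and 3% in run 2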
GFP autofluor: compound fluorescence in myeloid differentiation counter-screen; shares compounds with Myeloid diff 2; ER-HoxA9 myeloid progenitors, no estrogen, GFP autofluorescence flow cytometry; vehicle wells 0%, positive control 100%; fluorescence response, % (concentration not given with the values); actives 7.4% (n = 2,300);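 active = over 5% cells positive for green fluorescent reporter, or over 2% positive for both it and APC stain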;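 note: range taken on the double positive population between DMSO and positive control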
* = called active by the depositor.

For CC(C)C[C@H](NC(=O)N1CCn2c1nc1ccccc12)C(=O)N[C@@H](C(=O)O)c1ccccc1 the results were RTF Ca sens act 0.7, CRFR2-BP ag -0.5, RTF Ca sens inh 3.1, Myeloid diff 2 active, CRFBP-R2 block 1.5, Myeloid diff CP1 inactive and GFP autofluor 0.5.
Screening Oc1sc(C=Nc2ccc(F)cc2)c2ccccc12 returned RTF Ca sens act 14.1, CRFR2-BP ag 43.3, RTF Ca sens inh -28.9, Myeloid diff 2 inactive and CRFBP-R2 block -87.7.
Nc1nccc(NCCSCc2ccccc2)n1 was read as RTF Ca sens act -0.3, CRFR2-BP ag -4.2, RTF Ca sens inh -2.6, Myeloid diff 2 active, CRFBP-R2 block -6.4, Myeloid diff CP1 inactive and GFP autofluor 0.0.
COc1ccc(C[C@@H]2CN3C(=NC[C@@H]3C)N2CCNC(=O)c2ccc(C)c(Br)c2)cc1 was read as RTF Ca sens act 6.8, CRFR2-BP ag 0.3, RTF Ca sens inh -7.6, Myeloid diff 2 active, CRFBP-R2 block -11.1, Myeloid diff CP1 inactive and GFP autofluor 0.0.
CCc1noc(C)c1C(=O)N1CCN(S(=O)(=O)c2ccc(Br)cc2Cl)CC1 was read as RTF Ca sens act 2.8, CRFR2-BP ag -0.7, RTF Ca sens inh -17.7, Myeloid diff 2 inactive and CRFBP-R2 block -3.8.
Cc1cc(C(=O)O)ccc1N/C=C1\CCCC(C)C1=O (stereo not drawn) was read as RTF Ca sens act -2.4, CRFR2-BP ag -1.0, RTF Ca sens inh 2.9, Myeloid diff 2 inactive and CRFBP-R2 block 2.8.
Screening CCOc1ccc(Nc2oc(-c3ccco3)nc2C#N)cc1 returned RTF Ca sens act 6.6, CRFR2-BP ag -1.8, RTF Ca sens inh 5.0, Myeloid diff 2 active, CRFBP-R2 block -8.4, Myeloid diff CP1 inactive and GFP autofluor 0.3.
COc1ccccc1N1C(=O)c2ccccc2NC1c1ccncc1 (stereo not drawn) was read as RTF Ca sens act -0.5, CRFR2-BP ag -3.0, RTF Ca sens inh -2.5, Myeloid diff 2 inactive and CRFBP-R2 block 4.5.
For CC(=NNC(=O)c1ccncc1)c1ccccc1O the results were RTF Ca sens act 0.9, CRFR2-BP ag 0.1, RTF Ca sens inh -12.7, Myeloid diff 2 inconclusive and CRFBP-R2 block 0.3.
c1cc(-c2cc3nc(NC4CCCCC4)ccn3n2)ccc1OCCN1CCOCC1 was read as Myeloid diff 2 inactive, Myeloid diff CP1 inactive and GFP autofluor 0.7.
`Clc1cc(Cl)cc(Nc2ccccc2CN(C/C=C/c2ccc3c(c2)OCO3)Cc2ccccc2)c1` gave CRFR2-BP ag 6.2, Myeloid diff 2 inactive, CRFBP-R2 block -3.8, Myeloid diff CP1 inactive and GFP autofluor 0.0.
For CNc1cccc(-c2ccc(C(C)=O)s2)n1 the results were Myeloid diff 2 inactive.
For Nc1nc(NC(=O)CCC(=O)O)nn1-c1ccccc1 the results were RTF Ca sens act -1.3, CRFR2-BP ag 2.8, RTF Ca sens inh -9.0, Myeloid diff 2 inactive and CRFBP-R2 block 9.7.
Screening C=CCNC(=O)COC(=O)c1cccnc1Nc1ccccc1F returned RTF Ca sens act -0.8, CRFR2-BP ag -0.5, RTF Ca sens inh 4.7, Myeloid diff 2 inactive and CRFBP-R2 block 13.8.
`Cc1[nH]n(-c2ccc([N+](=O)[O-])cc2)c(=O)c1C=NCCc1c(C)[nH]c2ccccc12` gave RTF Ca sens act 11.1, CRFR2-BP ag -5.0, RTF Ca sens inh 3.5, Myeloid diff 2 inactive and CRFBP-R2 block 24.7.
For CCOc1ccc(N(C)Cc2cc(=O)oc3ccc(OCC)cc23)cc1 the results were RTF Ca sens act -5.4, CRFR2-BP ag 0.6, RTF Ca sens inh -1.0, Myeloid diff 2 inactive and CRFBP-R2 block 6.4.
`CCOC(=O)Cc1cnc(NC(=O)NC(C(=O)OCC)(c2ccccc2)C(F)(F)F)s1` (stereo not drawn) gave RTF Ca sens act -1.9, CRFR2-BP ag 3.2, RTF Ca sens inh -0.4, Myeloid diff 2 inactive, CRFBP-R2 block 12.3, Myeloid diff CP1 inactive and GFP autofluor 1.8.
For O=C(N/N=C/c1c(O)ccc2ccccc12)c1cccnc1 the results were RTF Ca sens act 2.3, CRFR2-BP ag 22.4, RTF Ca sens inh -15.4, Myeloid diff 2 inconclusive and CRFBP-R2 block -16.1.
Screening CCOc1ccccc1NC(=O)c1ccccc1-c1nc(-c2ccccc2)no1 returned RTF Ca sens act -0.6, CRFR2-BP ag 5.6, RTF Ca sens inh -5.7, Myeloid diff 2 active, CRFBP-R2 block 8.0, Myeloid diff CP1 inactive and GFP autofluor 0.3.
O=C(N/N=C/c1ccccn1)c1cc(-c2ccc3ccccc3c2)n[nH]1 was read as RTF Ca sens act -1.3, CRFR2-BP ag 1.2, RTF Ca sens inh -22.6, Myeloid diff 2 inactive, CRFBP-R2 block 0.9, Myeloid diff CP1 inactive and GFP autofluor 0.5.
Screening N/C(Cc1cccc2ccccc12)=N\O returned RTF Ca sens act 13.2, CRFR2-BP ag 1.3, RTF Ca sens inh -13.5, Myeloid diff 2 inactive and CRFBP-R2 block -0.7.
Screening CCOc1ccccc1NC(=O)c1ccccc1-c1ccccc1 returned RTF Ca sens act 3.1, CRFR2-BP ag -1.2, RTF Ca sens inh -2.5, Myeloid diff 2 inactive and CRFBP-R2 block 19.3.
O=C(Nc1ccc2c(c1)OCO2)c1ccc2sc([C@H]3C[C@H](O)[C@@H](CO)O3)nc2c1 was read as Myeloid diff 2 inactive.
COc1ccc(-c2ccc(CN3C(C(C)C)C(=O)N(Cc4cn(CCC5OCCO5)nn4)CCS3(=O)=O)cc2)cc1 (stereo not drawn) was read as CRFR2-BP ag 2.7, Myeloid diff 2 inactive and CRFBP-R2 block -22.8.
For Cc1ccc(C)c(N(CC(=O)N/N=C/c2ccc(-c3ccc([N+](=O)[O-])cc3)o2)S(=O)(=O)c2ccccc2)c1 the results were RTF Ca sens act 7.4, CRFR2-BP ag 14.9, RTF Ca sens inh 0.5, Myeloid diff 2 inactive and CRFBP-R2 block -26.0.
Screening Cc1ccc(C(=O)NC(C)c2nnc(SCC(=O)NC3CCCC3)n2C)cc1 (stereo not drawn) returned RTF Ca sens act -4.2, CRFR2-BP ag 0.3, RTF Ca sens inh -0.4, Myeloid diff 2 inactive and CRFBP-R2 block -7.3.
For Cc1noc(C)c1C(=O)N1CCCC1 the results were RTF Ca sens act -0.1, CRFR2-BP ag -3.4, RTF Ca sens inh -3.4, Myeloid diff 2 inactive and CRFBP-R2 block 6.9.
COC(=O)[C@H](CCSC)NC(=O)NCc1cccs1 was read as RTF Ca sens act -4.1, CRFR2-BP ag -2.4, RTF Ca sens inh -0.3, Myeloid diff 2 inactive, CRFBP-R2 block -0.3, Myeloid diff CP1 inactive and GFP autofluor 0.3.
`CCOC(=O)/C=C1\Nc2ccccc2OC1=O` gave RTF Ca sens act 1.4, CRFR2-BP ag -1.8, RTF Ca sens inh 5.1, Myeloid diff 2 active, CRFBP-R2 block 16.0, Myeloid diff CP1 inactive and GFP autofluor 0.5.

Compound activity: PubChem BioAssay, several laboratories
